Calls of active or inactive are those of the source. The calls were made as follows: active = hit-call score of the fitted dose curve at least 0.9, where 1 is the maximum; inactive = score below 0.9.
What was measured:
[1] = ATG_ISRE_CIS: Attagene CIS-FACTORIAL HepG2 Assay for human Interferon Regulatory Factor 1 (IRF1) binding to an Interferon-Stimulated Response Element (ISRE) (AID 2282948); conditions: HepG2 ISRE cis-reporter (Attagene), mRNA transcription readout; actives raise or lower the signal
Outline: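 Multiplexed mRNA reporter readout in human liver HepG2 cells: cis-element-driven reporters transfected, compound added for 24 h, transcripts amplified, fluorescently labelled and sized by capillary electrophoresis; curve fitting bidirectional against DMSO.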

[2] = ATG_M_32_CIS: Attagene CIS-FACTORIAL HepG2 Assay for M32 Transcription Factor (Internal Marker) (AID 2282949); conditions: HepG2 Attagene cis-factorial M32 reporter, mRNA; actives raise or lower the signal;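 also: background control marker of the multiplexed CIS panel rather than a real target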
Outline: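 HepG2 human liver cells transiently transfected with cis-promoter-driven multiple reporter transcription units, dosed 24 h. Reporter mRNA quantified by RT-PCR, FAM-labelled primer extension, HpaI digest and capillary electrophoresis; bidirectional fit versus DMSO baseline.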

[3] = ATG_M_06_CIS: Attagene CIS-FACTORIAL HepG2 Assay for M06 Transcription Factor (Internal Marker) (AID 2282950); conditions: HepG2 Attagene CIS-FACTORIAL M06 internal marker reporter; actives raise or lower the signal
Outline: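 Read-out is fluorescence of labelled reporter cDNA fragments resolved by capillary electrophoresis after RT-PCR. Cells: HepG2 carrying transfected cis-promoter reporter units, treated 24 h. Gain or loss of signal fitted relative to DMSO.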

[4] = molecular target: Hypoxia-inducible factor 1-alpha (Homo sapiens) (UniProt Q16665); experiment: ATG_HIF1a_CIS: Attagene CIS-FACTORIAL HepG2 Assay for human Hypoxia Inducible Factor 1 (HIF1A) (AID 2282951); conditions: HepG2 Attagene cis-factorial HIF1a reporter transcription; actives raise or lower the signal
Chain of Hypoxia-inducible factor 1-alpha (Homo sapiens) (Q16665 whole entry, looked up): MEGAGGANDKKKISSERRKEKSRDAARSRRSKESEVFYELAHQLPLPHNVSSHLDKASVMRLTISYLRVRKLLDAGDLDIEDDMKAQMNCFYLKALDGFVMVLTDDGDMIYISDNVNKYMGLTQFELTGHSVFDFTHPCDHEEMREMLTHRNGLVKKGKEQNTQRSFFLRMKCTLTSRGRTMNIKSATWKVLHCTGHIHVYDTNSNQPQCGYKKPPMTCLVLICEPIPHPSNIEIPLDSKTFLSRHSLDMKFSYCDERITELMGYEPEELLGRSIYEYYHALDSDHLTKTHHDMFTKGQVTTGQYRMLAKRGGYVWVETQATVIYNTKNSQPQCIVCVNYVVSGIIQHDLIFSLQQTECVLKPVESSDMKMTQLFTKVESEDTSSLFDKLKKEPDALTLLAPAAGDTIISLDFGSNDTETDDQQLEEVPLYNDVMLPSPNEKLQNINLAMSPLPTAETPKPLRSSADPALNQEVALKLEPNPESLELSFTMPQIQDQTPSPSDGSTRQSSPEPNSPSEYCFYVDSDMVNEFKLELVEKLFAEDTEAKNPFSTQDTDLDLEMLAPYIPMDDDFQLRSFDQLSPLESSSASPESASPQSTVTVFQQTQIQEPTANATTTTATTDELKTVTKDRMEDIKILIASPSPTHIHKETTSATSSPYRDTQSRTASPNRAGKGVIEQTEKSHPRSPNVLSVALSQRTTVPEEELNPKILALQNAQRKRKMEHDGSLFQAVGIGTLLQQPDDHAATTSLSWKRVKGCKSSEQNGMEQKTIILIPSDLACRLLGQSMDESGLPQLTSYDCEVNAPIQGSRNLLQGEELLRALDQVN
Outline: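 HepG2, transient cis-reporter library, 24 h dosing. RNA → RT (oligo dT) → PCR → 6-FAM primer extension → HpaI → CE. Bidirectional curve fit vs DMSO.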

[5] = molecular target: Hepatocyte nuclear factor 6 (Homo sapiens) (UniProt Q9UBC0); experiment: ATG_HNF6_CIS: Attagene CIS-FACTORIAL HepG2 Assay for human Hepatocyte Nuclear Factor 6 (HNF6) (AID 2282952); conditions: HepG2 Attagene cis-factorial HNF6 reporter transcription; actives raise or lower the signal
Chain of Hepatocyte nuclear factor 6 (Homo sapiens) (Q9UBC0 whole entry, looked up, the tested form may be a part): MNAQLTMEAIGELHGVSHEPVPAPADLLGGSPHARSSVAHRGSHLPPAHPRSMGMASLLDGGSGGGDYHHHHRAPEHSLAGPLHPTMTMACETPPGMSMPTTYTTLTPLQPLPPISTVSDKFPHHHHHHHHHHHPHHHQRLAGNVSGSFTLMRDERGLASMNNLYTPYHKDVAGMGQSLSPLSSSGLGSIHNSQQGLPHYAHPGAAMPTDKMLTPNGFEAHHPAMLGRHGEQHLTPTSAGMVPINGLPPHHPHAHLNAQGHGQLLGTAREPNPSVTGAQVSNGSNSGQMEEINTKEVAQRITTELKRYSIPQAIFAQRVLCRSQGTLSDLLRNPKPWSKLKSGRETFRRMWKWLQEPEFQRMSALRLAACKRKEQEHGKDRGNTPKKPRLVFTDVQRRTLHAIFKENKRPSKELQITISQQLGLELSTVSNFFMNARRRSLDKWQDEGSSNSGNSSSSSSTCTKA
Outline: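 Using cis-element reporters in HepG2 liver cells, the assay tracks endogenous factor-driven transcription 24 h post-dosing. Signal comes from 6-FAM-labelled, HpaI-digested RT-PCR fragments, with gain or loss scored against DMSO.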

[6] = ATG_MRE_CIS: Attagene CIS-FACTORIAL HepG2 Assay for human Metal Responsive Element (MRE) (AID 2282954); conditions: HepG2 MRE cis-reporter transcription, Attagene multiplex; actives raise or lower the signal
Outline: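 Measured here is mRNA induction from an MRE cis-element reporter in HepG2 after 24 h, quantified by fluorescence of labelled RT-PCR products on capillary electrophoresis; gain- and loss-of-signal fits use DMSO as baseline.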

[7] = molecular target: Paired box protein Pax-6 (Homo sapiens) (UniProt P26367); experiment: ATG_Pax6_CIS: Attagene CIS-FACTORIAL HepG2 Assay for human Paired Box 6 (PAX6) (AID 2282956); conditions: HepG2 CIS-FACTORIAL PAX6 reporter transcription, RNA readout; actives raise or lower the signal
Chain of Paired box protein Pax-6 (Homo sapiens) (P26367 whole entry, looked up): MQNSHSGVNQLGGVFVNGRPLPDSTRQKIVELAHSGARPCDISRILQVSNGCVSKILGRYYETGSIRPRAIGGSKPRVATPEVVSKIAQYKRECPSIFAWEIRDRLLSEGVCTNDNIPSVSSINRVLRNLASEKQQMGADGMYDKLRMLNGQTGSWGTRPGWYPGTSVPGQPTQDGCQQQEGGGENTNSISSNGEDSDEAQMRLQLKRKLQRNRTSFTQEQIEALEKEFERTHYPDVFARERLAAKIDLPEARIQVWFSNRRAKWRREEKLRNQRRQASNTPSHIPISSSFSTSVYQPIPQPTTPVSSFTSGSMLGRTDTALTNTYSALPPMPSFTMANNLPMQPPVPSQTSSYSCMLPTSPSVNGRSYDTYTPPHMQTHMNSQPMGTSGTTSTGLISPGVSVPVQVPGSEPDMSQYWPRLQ
Outline: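 Fluorescent RT-PCR products separated by capillary electrophoresis report PAX6-linked promoter mRNA in HepG2 cells 24 h post-dose. Curves fitted bidirectionally, DMSO as negative control.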

[8] = ATG_PXRE_CIS: Attagene CIS-FACTORIAL HepG2 Assay for human Pregnane X Receptor Element (PXRE) (AID 2282957); conditions: HepG2 Attagene CIS-FACTORIAL PXRE reporter, mRNA; actives raise or lower the signal
Outline: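 Using HepG2 transfected with multiple reporter transcription units, endogenous factor-driven transcription was scored as reporter mRNA after 24 h exposure.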

[9] = ATG_PPRE_CIS: Attagene CIS-FACTORIAL HepG2 Assay for human Peroxisome Proliferator-activated Response Element (PPRE) (AID 2282958); conditions: HepG2 PPRE cis-element reporter, Attagene transcription factor profiling; actives raise or lower the signal
Outline: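 Transcript-level reporter induction in transfected HepG2 cells after 24 h chemical exposure, quantified by fluorescence from RT-PCR products separated by capillary electrophoresis.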

[10] = ATG_RORE_CIS: Attagene CIS-FACTORIAL HepG2 Assay for human RAR-related Orphan Receptor Element (RORE) (AID 2282959); conditions: HepG2 Attagene cis-factorial RORE reporter, mRNA; actives raise or lower the signal
Outline: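 Multiplexed reporter assay measuring mRNA induction from a cis promoter element in transiently transfected HepG2 cells after 24 h treatment. Detection via RT-PCR and capillary electrophoresis fluorescence; DMSO serves as baseline.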

[11] = ATG_Sox_CIS: Attagene CIS-FACTORIAL HepG2 Assay for human SRY-box transcription factor (SOX) (AID 2282960); conditions: HepG2 Attagene cis-factorial SOX reporter, mRNA; actives raise or lower the signal
Outline: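 Cells were transfected with reporter constructs under cis-regulatory promoters, then exposed to chemicals for 24 h. Reporter transcripts were quantified by fluorescence after RT-PCR and capillary electrophoresis; activity was fitted in both directions against DMSO.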

[12] = molecular target: Transcription factor Sp1 (Homo sapiens) (UniProt P08047); experiment: ATG_Sp1_CIS: Attagene CIS-FACTORIAL HepG2 Assay for human Specificity Protein 1 (Sp1) (AID 2282961); conditions: HepG2 Sp1 cis-reporter transcription, actives raise or lower the signal
Chain of Transcription factor Sp1 (Homo sapiens) (P08047 whole entry, looked up): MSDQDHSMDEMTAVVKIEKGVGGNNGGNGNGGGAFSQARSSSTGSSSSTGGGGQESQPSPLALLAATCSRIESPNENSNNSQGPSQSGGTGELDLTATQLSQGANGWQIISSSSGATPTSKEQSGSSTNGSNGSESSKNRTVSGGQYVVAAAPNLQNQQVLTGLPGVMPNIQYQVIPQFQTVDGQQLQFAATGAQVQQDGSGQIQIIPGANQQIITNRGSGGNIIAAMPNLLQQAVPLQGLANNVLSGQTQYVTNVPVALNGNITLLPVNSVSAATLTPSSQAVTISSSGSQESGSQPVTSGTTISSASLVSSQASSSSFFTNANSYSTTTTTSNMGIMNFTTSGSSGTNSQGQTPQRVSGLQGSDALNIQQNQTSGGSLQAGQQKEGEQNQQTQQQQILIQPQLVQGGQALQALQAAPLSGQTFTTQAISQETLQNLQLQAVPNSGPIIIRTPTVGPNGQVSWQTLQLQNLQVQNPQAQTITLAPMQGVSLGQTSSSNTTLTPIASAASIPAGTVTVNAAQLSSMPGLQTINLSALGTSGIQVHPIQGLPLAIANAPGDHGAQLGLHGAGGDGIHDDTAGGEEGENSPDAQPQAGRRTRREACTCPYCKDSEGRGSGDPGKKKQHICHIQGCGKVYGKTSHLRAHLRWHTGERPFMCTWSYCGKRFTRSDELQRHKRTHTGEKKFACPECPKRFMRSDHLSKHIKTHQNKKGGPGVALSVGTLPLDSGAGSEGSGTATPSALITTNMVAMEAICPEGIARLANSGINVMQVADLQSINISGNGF
Outline: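 Measures mRNA induction of an Sp1-linked reporter in HepG2 cells 24 h post-dosing. Multiplexed reporters read by RT-PCR and capillary electrophoresis; DMSO serves as negative control and baseline.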

[13] = ATG_SREBP_CIS: Attagene CIS-FACTORIAL HepG2 Assay for human Sterol Regulatory Element Binding (SREBP) (AID 2282962); conditions: HepG2 Attagene cis-factorial SREBP reporter, mRNA; actives raise or lower the signal
Outline: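 Endogenous factor activity is measured in HepG2 through multiplexed reporter units under cis-element control. Following a 24 h incubation, reporter transcripts are reverse-transcribed, PCR-amplified and sized by capillary electrophoresis; activity is fitted in both directions relative to DMSO.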

[14] = molecular target: Signal transducer and activator of transcription 3 (Homo sapiens) (UniProt P40763); experiment: ATG_STAT3_CIS: Attagene CIS-FACTORIAL HepG2 Assay for human Signal Transducer and Activator of Transcription 3 (STAT3) (AID 2282963); conditions: HepG2, Attagene cis-factorial STAT3 reporter transcription; actives raise or lower the signal
Chain of Signal transducer and activator of transcription 3 (Homo sapiens) (P40763 whole entry, looked up, the tested form may be a part): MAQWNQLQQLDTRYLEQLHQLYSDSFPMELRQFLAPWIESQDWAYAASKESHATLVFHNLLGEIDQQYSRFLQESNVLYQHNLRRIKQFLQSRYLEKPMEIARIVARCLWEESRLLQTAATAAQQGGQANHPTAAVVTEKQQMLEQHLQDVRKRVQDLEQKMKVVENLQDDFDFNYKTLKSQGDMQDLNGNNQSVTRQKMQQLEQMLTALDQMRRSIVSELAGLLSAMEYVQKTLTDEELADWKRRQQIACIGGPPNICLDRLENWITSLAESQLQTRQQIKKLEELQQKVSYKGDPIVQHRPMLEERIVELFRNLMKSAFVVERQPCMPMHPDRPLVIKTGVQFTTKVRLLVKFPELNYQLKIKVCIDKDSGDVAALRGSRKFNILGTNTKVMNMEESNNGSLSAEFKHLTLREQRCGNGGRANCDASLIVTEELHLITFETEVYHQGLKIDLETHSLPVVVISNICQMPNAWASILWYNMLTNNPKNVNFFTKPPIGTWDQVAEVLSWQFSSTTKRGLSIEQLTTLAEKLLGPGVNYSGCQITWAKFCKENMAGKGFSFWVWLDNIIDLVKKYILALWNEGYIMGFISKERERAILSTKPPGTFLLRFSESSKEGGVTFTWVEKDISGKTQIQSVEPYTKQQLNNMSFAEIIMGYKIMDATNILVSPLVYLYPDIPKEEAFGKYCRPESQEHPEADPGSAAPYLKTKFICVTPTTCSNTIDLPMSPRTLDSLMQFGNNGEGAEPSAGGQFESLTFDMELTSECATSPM
Outline: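 Fluorescence intensity of 6-FAM-labelled reporter fragments, separated by capillary electrophoresis after RT-PCR, gave the signal. Cells were HepG2 transfected with cis-element reporter units and treated 24 h; fitting was bidirectional relative to DMSO.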

[15] = ATG_TA_CIS: Attagene CIS-FACTORIAL HepG2 Assay for human TA Basal Promoter (AID 2282964); conditions: HepG2 Attagene CIS-factorial TA basal promoter reporter; actives raise or lower the signal
Outline: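 Read-out: fluorescent reporter-transcript fragments resolved by capillary electrophoresis after RT-PCR and HpaI digestion. Source: HepG2 cells carrying transiently transfected multi-reporter cis constructs, treated 24 h. Endpoint fitted bidirectionally relative to DMSO.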

[16] = ATG_TCF_b_cat_CIS: Attagene CIS-FACTORIAL HepG2 Assay for human T-Cell-Factor with beta-catenin (TCF/b-cat) (AID 2282965); conditions: HepG2 TCF/beta-catenin cis-reporter transcription, actives raise or lower the signal
Outline: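 HepG2 cells transiently transfected with cis-promoter-driven multiplexed reporter units; reporter mRNA measured 24 h after dosing by RT-PCR, FAM labelling, HpaI digestion and capillary electrophoresis. Bidirectional fitting relative to DMSO baseline.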

[17] = molecular target: Heat shock factor protein 1 (Homo sapiens) (UniProt Q00613); experiment: ATG_HSE_CIS: Attagene CIS-FACTORIAL HepG2 Assay for human Heat Shock Transcription Factor 1 (HSE) (AID 2282953); conditions: HepG2 HSE cis-reporter, Attagene RNA transcription; actives raise or lower the signal
Chain of Heat shock factor protein 1 (Homo sapiens) (Q00613 whole entry, looked up): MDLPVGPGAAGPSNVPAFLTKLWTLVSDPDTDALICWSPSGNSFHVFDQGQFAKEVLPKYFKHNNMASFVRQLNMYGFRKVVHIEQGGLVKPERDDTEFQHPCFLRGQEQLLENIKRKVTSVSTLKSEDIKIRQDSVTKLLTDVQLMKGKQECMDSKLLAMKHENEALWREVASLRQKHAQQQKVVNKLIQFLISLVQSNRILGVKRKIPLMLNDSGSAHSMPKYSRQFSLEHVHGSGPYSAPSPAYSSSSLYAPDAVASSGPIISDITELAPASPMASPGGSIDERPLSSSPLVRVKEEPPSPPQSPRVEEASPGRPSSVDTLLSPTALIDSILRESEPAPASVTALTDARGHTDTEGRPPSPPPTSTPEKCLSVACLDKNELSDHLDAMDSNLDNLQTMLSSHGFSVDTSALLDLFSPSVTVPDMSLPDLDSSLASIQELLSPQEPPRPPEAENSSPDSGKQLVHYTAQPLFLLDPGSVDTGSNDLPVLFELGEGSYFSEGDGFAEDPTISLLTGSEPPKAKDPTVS
Outline: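 HepG2, transient MRTU transfection, cis-promoter reporters (endogenous TF activity). 24 h compound. RNA → oligo(dT) RT → PCR → 6-FAM primer extension → HpaI cut → CE. Bidirectional fit vs DMSO.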

[18] = ATG_PBREM_CIS: Attagene CIS-FACTORIAL HepG2 Assay for human Phenobarbital-responsive Enhancer Module (PBREM) (AID 2282955); conditions: HepG2 PBREM cis-reporter, Attagene multiplexed transcription; actives raise or lower the signal
Outline: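 HepG2, transient MRTU transfection, 24 h dosing; RNA → oligo(dT) RT → PCR → 6-FAM extension → HpaI → CE. Bidirectional fit vs DMSO.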

Measured: AC50

O=C1C(c2[nH]c3ccc(S(=O)(=O)O)cc3c2O)=Nc2ccc(S(=O)(=O)O)cc21
not listed: [17] | [18]
inactive: all other assays above

COc1ccc(Cl)cc1C
not listed: [2] | [9] | [10] | [18]
inactive: all other assays above

O=C(O)COCCN1CCN(C(c2ccccc2)c2ccc(Cl)cc2)CC1 (stereo not given)
not listed: [4] | [5] | [16]
inactive: all other assays above

NC(=O)NC1NC(=O)NC1=O (stereo not given)
not listed: [5] | [8]
inactive: all other assays above

CCn1c2ccccc2c2cc(N)ccc21
active: [18] 37 µM | [9] 100 µM | [13] 27.3 µM
not listed: [5] | [8] | [10] | [14]
inactive: all other assays above

CC[Si](OC(C)=O)(OC(C)=O)OC(C)=O
active: [18] 18.7 µM | [8] 6.28 µM
not listed: [2] | [6] | [15]
inactive: all other assays above

O=C[C@@H](O)[C@H](O)[C@H](O)CO
not listed: [2] | [15] | [16]
inactive: all other assays above

Source: PubChem BioAssay (EPA / NIEHS)
